# Laboratory results: the supplement of paper PMC10037445
# The full ranking holds about 2,900 compounds; the median of “NF-kB SEAP reporter activity, fold change vs agonist alone” is about 0.99, and the highest 2% start at about 2.6. The full list was thinned out, with the highest values kept by preference.
# Assays:
# RAW-Dual [1] = assay: NF-kB SEAP reporter activity, fold change vs agonist alone; cytotoxicity flag (confluency mask): not cytotoxic; higher = enhanced NF-kB activity
# Summary of the method: (§1)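 After 50 nL of library stock was delivered by pin tool to RAW-Dual macrophages (50,000 cells/well, DMEM, 384-well plates), a PRR agonist was added 1 h later and the plates were kept at 37 °C, 5% CO2. Twenty hours later, IRF was read from supernatant by QuantiLuc luminescence and NF-κB by QuantiBlue absorbance at 620 nm. Reporter activity is stated as fold change over agonist-alone wells. Wells with IncuCyte confluency under 70% of agonist controls in both mask sets were counted as cytotoxic.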
# RAW-Dual [2] = assay: NF-kB SEAP reporter activity, fold change vs agonist alone; higher = enhanced NF-kB activity; conditions: library stock concentration (final ~1000-fold dilution): 10 mM
# Summary of the method: as §1
# RAW-Dual [3] = assay: NF-kB SEAP reporter activity, fold change vs agonist alone; cytotoxicity flag (confluency mask): cytotoxic (confluency <70% of control); higher = enhanced NF-kB activity
# Summary of the method: as §1
# [4] = agonist: ODN 1826 (TLR9) 0.5 ug/mL
# [5] = agonist: Pam2CSK4 (TLR2/6) 0.1 ug/mL
# [6] = agonist: Pam3CSK4 (TLR2/1) 0.1 ug/mL
# [7] = cytotoxicity flag (confluency mask): not cytotoxic, agonist: Imiquimod (TLR7) […]
# [8] = cytotoxicity flag (confluency mask): not cytotoxic, agonist: MPLA (TLR4) […]
smiles,measurement,setting,value
Cn1c(=O)cc(C(=O)Nc2ccc3c(c2)OCCO3)c2ccccc21 (library stock concentration (final ~1000-fold dilution): 10 mM),NF-kB SEAP reporter activity,RAW-Dual [1]; agonist: LPS (TLR4) 0.1 ug/mL,0.989
same,NF-kB SEAP reporter activity,RAW-Dual [1]; [4],1.02
same,NF-kB SEAP reporter activity,RAW-Dual [1]; [5],0.995
same,NF-kB SEAP reporter activity,RAW-Dual [1]; [6],1.07
Cn1c(=O)cc(C(=O)Nc2ccc3c(c2)OCCO3)c2ccccc21,NF-kB SEAP reporter activity,RAW-Dual [2]; [7],0.997
same,NF-kB SEAP reporter activity,RAW-Dual [2]; [8],0.999
CC#CCn1c(N2CCCC(N)C2)nc2c1c(=O)n(Cc1nc(C)c3ccccc3n1)c(=O)n2C (stereo unspecified) (library stock concentration (final ~1000-fold dilution): 10 mM),NF-kB SEAP reporter activity,RAW-Dual [1]; agonist: LPS (TLR4) 0.1 ug/mL,1.31
same,NF-kB SEAP reporter activity,RAW-Dual [1]; [4],0.823
same,NF-kB SEAP reporter activity,RAW-Dual [1]; [5],1.05
same,NF-kB SEAP reporter activity,RAW-Dual [1]; [6],1.17
CC#CCn1c(N2CCCC(N)C2)nc2c1c(=O)n(Cc1nc(C)c3ccccc3n1)c(=O)n2C (stereo unspecified),NF-kB SEAP reporter activity,RAW-Dual [2]; [7],0.851
same,NF-kB SEAP reporter activity,RAW-Dual [2]; [8],1
O=c1ccoc2cc(O)ccc12 (library stock concentration (final ~1000-fold dilution): 10 mM),NF-kB SEAP reporter activity,RAW-Dual [1]; agonist: LPS (TLR4) 0.1 ug/mL,1.85
same,NF-kB SEAP reporter activity,RAW-Dual [1]; [4],1.15
same,NF-kB SEAP reporter activity,RAW-Dual [1]; [5],1.04
same,NF-kB SEAP reporter activity,RAW-Dual [1]; [6],0.865
O=c1ccoc2cc(O)ccc12,NF-kB SEAP reporter activity,RAW-Dual [2]; [7],1.18
same,NF-kB SEAP reporter activity,RAW-Dual [2]; [8],1.15
CC1COC(Nc2ccc3ncnc(Nc4ccc(OCc5nccs5)c(Cl)c4)c3c2)=N1 (stereo unspecified) (library stock concentration (final ~1000-fold dilution): 10 mM),NF-kB SEAP reporter activity,RAW-Dual [1]; agonist: LPS (TLR4) 0.1 ug/mL,0.991
same,NF-kB SEAP reporter activity,RAW-Dual [1]; [4],0.507
same,NF-kB SEAP reporter activity,RAW-Dual [1]; [5],0.602
same,NF-kB SEAP reporter activity,RAW-Dual [1]; [6],0.911
CS(=O)(=O)CCNCc1ccc(-c2ccc3ncnc(Nc4ccc(OCc5cccc(F)c5)c(Cl)c4)c3c2)o1,NF-kB SEAP reporter activity,RAW-Dual [2]; [7],2.12
same,NF-kB SEAP reporter activity,RAW-Dual [2]; [8],2
Cc1cc(Nc2ncnc3ccc(-c4ccc(CNCCS(C)(=O)=O)o4)cc23)ccc1Oc1ccn2ncnc2c1,NF-kB SEAP reporter activity,RAW-Dual [2]; [7],1.08
same,NF-kB SEAP reporter activity,RAW-Dual [2]; [8],1.53
CS(=O)(=O)CCNCc1ccc(-c2ccc3ncnc(Nc4ccc(OCc5cccc(F)c5)c(Cl)c4)c3c2)o1.Cc1ccc(S(=O)(=O)O)cc1.Cc1ccc(S(=O)(=O)O)cc1 (library stock concentration (final ~1000-fold dilution): 10 mM),NF-kB SEAP reporter activity,RAW-Dual [1]; agonist: LPS (TLR4) 0.1 ug/mL,4.16
same,NF-kB SEAP reporter activity,RAW-Dual [1]; [4],0.272
same,NF-kB SEAP reporter activity,RAW-Dual [1]; [5],0.851
same,NF-kB SEAP reporter activity,RAW-Dual [1]; [6],1.14
CS(=O)(=O)CCNCc1ccc(-c2ccc3ncnc(Nc4ccc(OCc5cccc(F)c5)c(Cl)c4)c3c2)o1 (library stock concentration (final ~1000-fold dilution): 10 mM),NF-kB SEAP reporter activity,RAW-Dual [1]; agonist: LPS (TLR4) 0.1 ug/mL,2.56
same,NF-kB SEAP reporter activity,RAW-Dual [1]; [4],0.324
same,NF-kB SEAP reporter activity,RAW-Dual [1]; [5],0.657
same,NF-kB SEAP reporter activity,RAW-Dual [1]; [6],1.19
C=CC(=O)Nc1ccc2ncnc(Nc3ccc(OCc4cccc(F)c4)c(Cl)c3)c2c1.Cc1ccc(S(=O)(=O)O)cc1 (library stock concentration (final ~1000-fold dilution): 10 mM),NF-kB SEAP reporter activity,RAW-Dual [1]; agonist: LPS (TLR4) 0.1 ug/mL,0.275
same,NF-kB SEAP reporter activity,RAW-Dual [1]; [4],0.575
same,NF-kB SEAP reporter activity,RAW-Dual [1]; [5],0.254
same,NF-kB SEAP reporter activity,RAW-Dual [1]; [6],0.377
CS(=O)(=O)CCNCc1ccc(-c2ccc3ncnc(Nc4ccc(OCc5cccc(F)c5)c(Cl)c4)c3c2)o1.Cc1ccc(S(=O)(=O)O)cc1.Cc1ccc(S(=O)(=O)O)cc1.O (library stock concentration (final ~1000-fold dilution): 10 mM),NF-kB SEAP reporter activity,RAW-Dual [1]; agonist: LPS (TLR4) 0.1 ug/mL,1.96
same,NF-kB SEAP reporter activity,RAW-Dual [1]; [4],0.24
same,NF-kB SEAP reporter activity,RAW-Dual [1]; [5],0.755
same,NF-kB SEAP reporter activity,RAW-Dual [1]; [6],0.786
CC1COC(Nc2ccc3ncnc(Nc4ccc(OCc5nccs5)c(Cl)c4)c3c2)=N1 (stereo unspecified),NF-kB SEAP reporter activity,RAW-Dual [2]; [7],1.28
same,NF-kB SEAP reporter activity,RAW-Dual [2]; [8],1.03
Cc1cc(Nc2ncnc3ccc(-c4ccc(CNCCS(C)(=O)=O)o4)cc23)ccc1Oc1ccn2ncnc2c1 (library stock concentration (final ~1000-fold dilution): 10 mM),NF-kB SEAP reporter activity,RAW-Dual [1]; agonist: LPS (TLR4) 0.1 ug/mL,2.19
same,NF-kB SEAP reporter activity,RAW-Dual [1]; [4],0.229
same,NF-kB SEAP reporter activity,RAW-Dual [1]; [5],0.997
same,NF-kB SEAP reporter activity,RAW-Dual [1]; [6],0.811
C=CC(=O)Nc1ccc2ncnc(Nc3ccc(OCc4cccc(F)c4)c(Cl)c3)c2c1.Cc1ccc(S(=O)(=O)O)cc1,NF-kB SEAP reporter activity,RAW-Dual [2]; [7],0.818
same,NF-kB SEAP reporter activity,RAW-Dual [2]; [8],0.445
CS(=O)(=O)CCNCc1ccc(-c2ccc3ncnc(Nc4ccc(OCc5cccc(F)c5)c(Cl)c4)c3c2)o1.Cc1ccc(S(=O)(=O)O)cc1.Cc1ccc(S(=O)(=O)O)cc1,NF-kB SEAP reporter activity,RAW-Dual [2]; [7],1.68
same,NF-kB SEAP reporter activity,RAW-Dual [2]; [8],1.56
CS(=O)(=O)CCNCc1ccc(-c2ccc3ncnc(Nc4ccc(OCc5cccc(F)c5)c(Cl)c4)c3c2)o1.Cc1ccc(S(=O)(=O)O)cc1.Cc1ccc(S(=O)(=O)O)cc1.O,NF-kB SEAP reporter activity,RAW-Dual [2]; [8],1.99
CCCC1CC(C(=O)NC(C(C)Cl)C2OC(SC)C(O)C(O)C2O)N(C)C1 (stereo unspecified),NF-kB SEAP reporter activity,RAW-Dual [2]; [7],1.02
same,NF-kB SEAP reporter activity,RAW-Dual [2]; [8],1.07
CCCC1CC(C(=O)NC(C(C)Cl)C2OC(SC)C(O)C(O)C2O)N(C)C1 (stereo unspecified) (library stock concentration (final ~1000-fold dilution): 10 mM),NF-kB SEAP reporter activity,RAW-Dual [1]; agonist: LPS (TLR4) 0.1 ug/mL,1.14
same,NF-kB SEAP reporter activity,RAW-Dual [1]; [4],1.04
same,NF-kB SEAP reporter activity,RAW-Dual [1]; [5],1.04
same,NF-kB SEAP reporter activity,RAW-Dual [1]; [6],1.17
COc1cccc2c1C(=O)c1c(O)c3c(c(O)c1C2=O)CC(O)(C(C)=O)CC3OC1CC(N)C(O)C(C)O1.Cl (stereo unspecified),NF-kB SEAP reporter activity,"RAW-Dual [2]; cytotoxicity flag (confluency mask): cytotoxic (confluency <70% of control), agonist: Imiquimod (TLR7) […]",0.365
same,NF-kB SEAP reporter activity,"RAW-Dual [2]; cytotoxicity flag (confluency mask): cytotoxic (confluency <70% of control), agonist: MPLA (TLR4) […]",0.213
COc1cccc2c1C(=O)c1c(O)c3c(c(O)c1C2=O)CC(O)(C(C)=O)CC3OC1CC(N)C(O)C(C)O1.Cl (stereo unspecified) (library stock concentration (final ~1000-fold dilution): 10 mM),NF-kB SEAP reporter activity,RAW-Dual [3]; agonist: LPS (TLR4) 0.1 ug/mL,0.249
same,NF-kB SEAP reporter activity,RAW-Dual [3]; [4],0.191
same,NF-kB SEAP reporter activity,RAW-Dual [3]; [5],0.0932
same,NF-kB SEAP reporter activity,RAW-Dual [3]; [6],0.195
CC1CN(CC(Cc2ccccc2)C(=O)NCC(=O)O)CCC1(C)c1cccc(O)c1 (stereo unspecified),NF-kB SEAP reporter activity,RAW-Dual [2]; [7],1.03
same,NF-kB SEAP reporter activity,RAW-Dual [2]; [8],1.01
CC1CN(CC(Cc2ccccc2)C(=O)NCC(=O)O)CCC1(C)c1cccc(O)c1 (stereo unspecified) (library stock concentration (final ~1000-fold dilution): 10 mM),NF-kB SEAP reporter activity,RAW-Dual [1]; agonist: LPS (TLR4) 0.1 ug/mL,1.51
same,NF-kB SEAP reporter activity,RAW-Dual [1]; [4],1.01
same,NF-kB SEAP reporter activity,RAW-Dual [1]; [5],0.937
same,NF-kB SEAP reporter activity,RAW-Dual [1]; [6],0.609
